Experimental data: PubChem BioAssay (NCATS)
Inconclusive results are not listed. Calls of active or inactive are those of the source. Calls follow the shape of the full dose curve.

assay: Primary qHTS to identify inhibitors of SARS-CoV-2 cell entry (AID 1645846); details: SARS-CoV-2 pseudovirus cell entry assay, luminescence; activity change, negative = inhibition: at 57.1 µM (top of the series) unless noted; series mostly up to 57.1 µM; also: nearly all actives have a fitted effect of over 45% in size
Procedure, shortened: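 Inhibition of spike-mediated entry was scored in human ACE2-transfected Expi293F cells. Particles were MLV-pseudotyped with Wuhan-Hu-1 S carrying a 19-aa C-terminal deletion; signal was luciferase after two days, scaled between spike PP and fusion-protein-free PP.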

Row | SMILES | activity change, negative = inhibition [%] | outcome
1 | CC(=O)c1ccc(S(=O)(=O)NC(=O)NC2CCCCC2)cc1 | 4.85 | –
2 | CCCCOCCOC(=O)c1cccnc1 | – | inactive
3 | CC(=O)OCC1=C(C(=O)O)N2C(=O)[C@@H](NC(=O)Cc3cccs3)[C@H]2SC1 | 1.38 | –
4 | Cc1c(NC(=O)c2cccnc2)c(=O)n(-c2ccccc2)n1C | – | inactive
5 | CC(=O)CC/C=C(\C)CC/C=C(\C)CC/C=C(\C)CCC=C(C)C | -24.7 | –
6 | C[C@@H]1CN(c2c(F)c(F)c3c(=O)c(C(=O)O)cn(C4CC4)c3c2F)C[C@H](C)N1 | – | inactive [at 27.1 µM]
7 | Cc1nnc(SCC2=C(C(=O)O)N3C(=O)[C@@H](NC(=O)Cn4cnnn4)[C@H]3SC2)s1 | – | inactive
8 | CC(=O)OCC(=O)[C@@]1(OC(C)=O)[C@@H](C)C[C@H]2[C@@H]3C[C@H](F)C4=CC(=O)C=C[C@]4(C)[C@@]3(F)[C@@H](O)C[C@@]21C | – | inactive
9 | CCCCC(CC)CN1CN(CC(CC)CCCC)CC(C)(N)C1 (stereo not drawn) | – | inactive
10 | O=C(O)COc1nn(Cc2ccccc2)c2ccccc12 | – | inactive
11 | Cc1cc2nc3c(=O)[nH]c(=O)nc-3n(C[C@H](O)[C@H](O)[C@H](O)CO)c2cc1C | – | inactive [at 27.1 µM]
12 | COc1ccc2c(c1)c(CC(=O)OC/C=C(\C)CC/C=C(\C)CCC=C(C)C)c(C)n2C(=O)c1ccc(Cl)cc1 | – | inactive
13 | CN(C)CCOC(=O)COc1ccc(Cl)cc1 | – | inactive
14 | Nc1nc(=O)n([C@@H]2CS[C@H](CO)O2)cc1F | -20.7 | –
15 | CCc1oc2ccccc2c1C(=O)c1cc(I)c(O)c(I)c1 | -21.9 | –
16 | COc1ccc(C(=O)c2ccccc2O)c(O)c1 | – | inactive
17 | CC(C(=O)O)c1ccc2c(c1)[nH]c1ccc(Cl)cc12 (stereo not drawn) | – | inactive
18 | c1ccc(-c2nc[nH]c2-c2ccccc2)cc1 | – | inactive
